# Hits are enriched below; roughly 7.9% of the tested compounds scored in any of these assays.
# MCF10A rereplic = DNA re-replication induction in MCF 10a cells | MCF 10A DNA re-replication, Hoechst nuclear intensity, 48 h | AID 624296 | Potency, µM (highest dose often 46.1 µM), for inactives: at the top dose activity, positive = re-replication, most hits filed as activators | 350,000 compounds, 2.9% hits; further: % of control where 0% means no effect; nearly all actives have a fitted effect of over 50% in size
# SW480 rereplic = induces DNA re-replication in SW480 colon adenocarcinoma cells. SW480 DNA re-replication, Hoechst DNA content imaging, 48 h. Potency, µM (titrated, usually from 46.1 µM), without a hit: at the highest dose re-replication activation, most hits filed as activators. 340,000 compounds, 1.8% hits. AID 624297; further: % of control where 0% means no effect; nearly all actives have a fitted effect of over 55% in size
#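 250 cells/well; 23 nL cpd via pin tool; 48 hr, 37 C, 5% CO2; Hoechst 40 min; imager read of total nuclear intensity, ex 405/em 500-530 nm.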
# KB-3-1 tox = KB-3-1 parental cell cytotoxicity | Potency, µM (top dose mostly 46.1 µM), hits mostly cytotoxic | 400,000 compounds, 1.4% hits | AID 1347075 | KB-3-1 viability, CellTiter-Glo ATP luminescence, 72 h; further: on the % scale 0 is the no-effect control and ±100 the full control effect; nearly all actives have a fitted effect of over 60% in size
#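 Parental KB-3-1 adenocarcinoma cells in phenol-red-free DMEM with 10% FBS were pin-treated with compounds at several concentrations, incubated 72 h at 37 °C, and viability read by CellTiter-Glo luminescence; concentration-effect curves were fitted after normalization.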
# HT1080 IDH1KD tx = HT-1080 IDH1 knockdown cell toxicity (counter line). HT-1080 IDH1 knockdown viability, ATP luminescence, 48 h. AID 686971. Potency, µM (highest dose often 46.1 µM), for inactives: top-dose activity, negative = toxicity, most hits filed as cytotoxic. 360,000 compounds, 2% hits;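 further: 0% = DMSO wells and -100% = cell-free medium wells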
#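 Luminescent ATP read-out (CellTiter-Glo, 10 min at room temperature) after 48 h compound exposure at 37 °C gave viability of IDH1-knockdown HT-1080 cells. Activity was normalised to DMSO and cell-free wells, then fitted as concentration-response curves.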
# KB-V1 cytotox = kills drug-selected multidrug resistant KB-V1 cells; KB-V1 MDR cells viability, CellTiter-Glo, 72 h; 400,000 compounds, 3.4% hits; AID 1347076; Potency, µM (doses to about 46.1 µM), actives largely listed as cytotoxic; further: on the % scale 0 is the no-effect control and ±100 the full control effect; nearly all actives have a fitted effect of over 60% in size
#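 Potencies derive from concentration-effect curves fitted to normalized luminescence (CellTiter-Glo) of KB-V1 cells treated for 72 h at 37 degrees C in phenol-red-free DMEM containing 10% FBS.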
# HT1080NT lethal = kills 2HG-producing HT-1080-NT fibrosarcoma cells; HT-1080-NT fibrosarcoma viability, CellTiter-Glo ATP luminescence, 48 h; Potency, µM (series often up to 46.1 µM), without a hit: at the highest dose activity, negative = less viability, usual class: cytotoxic; 360,000 compounds, 1.6% hits; AID 686970;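 further: NT is the 2HG producing partner of a matched IDH1 knockdown line; 0% = DMSO-treated cells and -100% = media-only wells without cells; nearly all actives have a fitted effect of over 55% in size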
#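 Read-out is CellTiter-Glo luminescence after 10 minutes at room temperature, following 48 hours' compound treatment of HT-1080-NT cells (750 cells/well, RPMI, 5% FBS, 37 degrees C).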
# Starred values were filed as active, the others as inactive; i = inactive; ? = inconclusive; . = no result given; [ ] = another dose, or the depositor's remark. The call rests on the fitted dose curve; in most records, active means well fitted curve in the direction sought with a large enough effect; inconclusive means small, poorly fitted or top-dose-only effect, or another doubt; inactive means no such curve, though single readings can be large; an effect the other way counts as inactive or inconclusive. Potency means the concentration at half of the fitted maximal effect.
SMILES,MCF10A rereplic,SW480 rereplic,KB-3-1 tox,HT1080 IDH1KD tx,KB-V1 cytotox,HT1080NT lethal
Cc1cc(NC(=O)CCCN2C(=O)/C(=C/c3ccccc3Cl)SC2=S)no1,7.9%,?,?,-2.4%,20.6µM*,1.1%
COc1ccc(C2=NN(c3ccc(C=O)cc3)C(c3ccccc3)C2)cc1 (centres undefined),?,?,i,?,i,?
COc1cc(S(=O)(=O)N2CCC(c3nc4ccccc4s3)CC2)ccc1S(=O)(=O)N1CC(C)CC(C)C1 (centres undefined),1.0%,-1.0%,i,-7.1%,?,2.3%
COc1ccc(C(=O)CC(Nc2ccc([N+](=O)[O-])cc2)c2ccc(Cl)cc2)cc1 (centres undefined),12.8%,?,i,10µM*,6.51µM*,?
C=CC[C@@H](CC(=O)N[C@H](CO)Cc1ccccc1)C(=O)N[C@H](COC(=O)[C@@H](CC=C)Cc1ccc(F)cc1)C(C)(C)C,?,?,20.6µM*,-22.5%,i,?
O=C(NCCN1C(=O)S/C(=C\c2ccc(Cl)cc2Cl)C1=O)C1=COCCO1,13µM*,?,?,?,?,?
COc1cccc(NC(=O)c2sc3nc(N4CCOCC4)c4c(c3c2N)CCCC4)c1,2.31µM*,8.4%,i,-4.3%,i,-0.5%
O=C(COC(=O)Cc1ccccc1F)NCc1ccccc1Cl,.,.,i,2.1%,i,7.9%
COc1ccc(-c2cc(C(=O)Nc3ccccc3O)c3ccccc3n2)cc1OC,9.8%,?,i,3.1%,?,-3.0%
O=C(NCCc1ccc2c(c1)OCCO2)c1cccc(F)c1,0.9%,-4.0%,?,6.8%,i,8.9%
CCOC(=O)CSc1nnc(CSc2nc3sc4c(c3c(=O)[nH]2)CCC4)n1-c1ccccc1,2.9%,-2.1%,i,8.4%,i,-0.3%
CCCOc1ccc(-c2nc3c(c(=O)[nH]c(=O)n3Cc3ccccc3)n2CCO)cc1OCC,-4.4%,?,i,-0.9%,i,-21.1%
O=c1[nH]c2cc3c(cc2cc1CN(CCCO)C(=S)NCc1ccco1)OCO3,7.9%,0.8%,i,-1.9%,i,-8.0%
Cc1noc(-c2ccc(Cl)cc2)c1C(=O)O/N=C(\N)c1ccc(C(C)(C)C)cc1,?,-2.0%,?,?,18.4µM*,?
O=C(Oc1ccc(N(C(=O)c2ccncc2)S(=O)(=O)c2ccc(Cl)cc2)cc1)c1ccncc1,?,-26.8%,i,5.6%,i,-4.7%
Cc1cc(/C=C(\C#N)C(=O)O)c(C)n1CCC(C)C,-8.1%,-16.5%,i,-6.9%,?,-4.3%
C[C@]12CCC(=O)C=C1CC[C@@H]1[C@@H]2CC[C@@]2(C)[C@H]1CC[C@@]21CCC(=O)O1,-0.3%,8.2%,i,-0.6%,i,-0.7%
Cc1cc(C)c(S(=O)(=O)N2CCN(C(=O)c3ccccc3OCc3c(C)noc3C)CC2)c(C)c1,10.3%,0.1%,i,-0.4%,7.31µM*,-7.2%
COCCN(Cc1cc2cc3c(cc2nc1Cl)OCO3)C(=O)Nc1ccc(F)cc1,-6.1%,19.4%,16.4µM*,17.3%,?,-4.2%
COc1ccccc1CNC(=O)c1ccccc1C(=O)NC(C)(C)C(=O)NCc1ccccc1OC,1.9%,-15.3%,i,-6.2%,i,-1.9%
COc1ccc(NC(=S)Nc2ccc3nsnc3c2)cc1,22.3%,6.5%,i,?,18.4µM*,-25.2%
O=[N+]([O-])c1ccc(N/N=C\c2cccnc2)nc1,-0.5%,-69.4%,i,7.5%,i,2.9%
CCOc1ccc(Br)cc1C1C(C(=O)OC)=C(N)Oc2cc(N(C)C)ccc21 (centres undefined),10.3µM*,?,?,14.6µM*,23.1µM*,11.6µM*
Oc1ccccc1N=Cc1c(O)ccc2ccccc12,?,17.2%,i,18.4µM*,i,?
COc1cccc(CNC(=O)C2=Cc3cccc(OC)c3OC2)c1,1.9%,14.1%,i,9.4%,i,13.1%
SMILES,MCF10A rereplic,SW480 rereplic,KB-3-1 tox,HT1080 IDH1KD tx,KB-V1 cytotox,HT1080NT lethal
CC(NC(=O)c1cc(-c2ccc3c(c2)OCO3)nc2ccccc12)C(C)(C)C (centres undefined),?,7.4%,i,-4.7%,16.4µM*,-1.8%
CN(C)CCCN(Cc1cc2cc3c(cc2[nH]c1=O)OCO3)C(=S)Nc1cccc(Cl)c1,15.8µM*,?,i,-21.8%,i,14.6µM*
Cc1ccc(S(=O)(=O)N2CCN(C(=O)c3cc(-c4cccs4)nn3-c3ccccc3)CC2)cc1,10.2%,3.3%,i,-0.2%,4.61µM*,-0.5%
COc1ccc(NC(=O)CSc2nc(C)c3c(c2C#N)CCCC3)cc1,11.9%,11.8%,i,10.2%,4.61µM*,3.3%
CCCCCCOc1ccc(C(=O)O)cc1C#N,18.4µM*,-0.5%,i,-2.0%,i,-0.4%
O=S(=O)(Nc1ccc(N2CCCCC2)cc1)c1ccccc1,10.7%,20.5%,i,18.9%,20.6µM*,4.3%
O=C(O)c1cccc(-n2cccc2/C=C2\NC(=O)N(Cc3ccc(F)cc3)C2=O)c1,?,-6.0%,i,-8.9%,i,-15.5%
CCCCn1c(-c2ccc(Br)cc2F)nc2c1c(=O)[nH]c(=O)n2CC(C)C,18.4µM*,1.4%,i,-24.4%,i,?
Cc1ccc(NC(=O)c2sc3nc(N4CCOCC4)c4c(c3c2N)CCCC4)cc1,.,.,i,0.4%,i,-0.3%
COC(=O)c1ccccc1COc1cccn2c(N(C)Cc3cccs3)c(C)nc12,.,.,?,?,18.4µM*,?
COc1ccc(N(C)S(=O)(=O)c2cccc(C(=O)NCc3ccc(C)cc3)c2)cc1,8.1%,3.1%,i,-11.2%,6.51µM*,-10.3%
N#C/C(=C\Nc1ccc2c(c1)OCCO2)c1nc2ccccc2[nH]1,?,?,?,-8.8%,14.6µM*,0.0%
CN(C)c1ccc(/C=N/NC(N)=S)cc1[N+](=O)[O-],-4.8%,-14.0%,14.6µM*,-7.1%,6.51µM*,-0.2%
O=C(c1ccccc1NS(=O)(=O)c1ccc2c(c1)OCCO2)N1CCOCC1,6.51µM*,11.6µM*,i,3.1%,i,3.1%
O=C1CSC2(C(=O)N(Cc3cccc(F)c3)c3ccccc32)N1c1cccc(C(F)(F)F)c1 (centres undefined),.,.,?,.,13µM*,.
CC1CCCN(S(=O)(=O)c2ccc(NC(=O)Cn3nnc(-c4ccccc4F)n3)cc2)C1 (centres undefined),?,?,i,?,i,?
Cc1c(C#N)c(NC(=O)CCl)n(Cc2ccccc2)c1C,?,?,10.3µM*,1.64µM*,?,?
Cc1c(-c2ccccc2)sc2nc[nH]c(=S)c12,2.8%,-3.9%,?,-10.6%,11.6µM*,19.4%
COc1cccc(/C=C2\SC(=S)N(CCC(=O)N3CCCCC3CCO)C2=O)c1 (centres undefined),23.1µM*,18.4µM*,?,-21.7%,?,-3.1%
